Measurements: PubChem BioAssay (NCI)
The panel holds about 83,000 compounds, 20% with a hit somewhere; the sample as a whole holds those more often.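 Note: values are percent growth. 100 is the growth of untreated cells, values between 100 and 0 indicate rising inhibition; between -100 and 0 indicates cell death.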 Activity calls are given as the source filed them. How the source made its calls: active means growth percent below 10; inactive means the rest.

How the values were obtained:
Test in all cases: NCI-60 one-dose screen, 48 h (100 = growth as untreated, 0 = no growth, -100 = all killed)
Details in all cases: 10 µM unless noted
SK-MEL-2 melanoma = tested on: SK-MEL-2 melanoma
EKVX NSCLC = tested on: EKVX NSCLC
SN12C renal = tested on: SN12C renal
UO-31 renal = tested on: UO-31 renal
TK-10 renal = tested on: TK-10 renal
ACHN renal = tested on: ACHN renal
CAKI-1 renal = tested on: CAKI-1 renal
A498 renal = tested on: A498 renal
CCRF-CEM leukemia = tested on: CCRF-CEM leukemia
MOLT-4 leukemia = tested on: MOLT-4 leukemia

Measured: growth

O=Nc1c(O)c(Cl)cc2ccccc12
inactive: SK-MEL-2 melanoma 93.4% | EKVX NSCLC 111% | SN12C renal 82.6% | UO-31 renal 64.3% | TK-10 renal 66.3% | ACHN renal 65.3% | CAKI-1 renal 76.5% | A498 renal 77.2% | CCRF-CEM leukemia 39.4% | MOLT-4 leukemia 45.7%

COc1cc(-c2nn(C)nc2-c2cc3ccccc3s2)cc(OC)c1OC
active: A498 renal 1.32%
inactive: SK-MEL-2 melanoma 32.9% | EKVX NSCLC 43.6% | SN12C renal 42.3% | UO-31 renal 40.4% | TK-10 renal 65% | ACHN renal 43.2% | CAKI-1 renal 43.6% | CCRF-CEM leukemia 17.5% | MOLT-4 leukemia 11.7%

N#Cc1c(-c2ccc(Cl)cc2)nc(N/N=C/c2cccc(Br)c2)nc1N1CCOCC1
active: A498 renal -10.8%
inactive: SK-MEL-2 melanoma 94.5% | EKVX NSCLC 68.7% | SN12C renal 91.4% | UO-31 renal 51.2% | TK-10 renal 102% | ACHN renal 71.5% | CAKI-1 renal 73% | CCRF-CEM leukemia 50.3% | MOLT-4 leukemia 36.1%

O=C1/C(=C/N2N=C(c3ccc4ccccc4c3)CC2c2ccccc2O)SC(=S)N1c1cccnc1 (stereo not given)
inactive: SK-MEL-2 melanoma 100% | EKVX NSCLC 43.2% | SN12C renal 39.5% | UO-31 renal 11.6% | TK-10 renal 60.1% | ACHN renal 43.6% | CAKI-1 renal 41.9% | A498 renal 14.3% | CCRF-CEM leukemia 11.7% | MOLT-4 leukemia 19.2%

C=CC(=O)Nc1cccc(-c2nc(SC)nc(NCCN3CCOCC3)c2C#N)c1
inactive: SK-MEL-2 melanoma 82.6% | EKVX NSCLC 86.5% | SN12C renal 81.2% | UO-31 renal 61.4% | TK-10 renal 134% | ACHN renal 80.8% | CAKI-1 renal 86.2% | A498 renal 78.3% | CCRF-CEM leukemia 95.6% | MOLT-4 leukemia 75.9%

O=C1c2cc3c(cc2-c2c1c1ccc(F)cc1c(=O)n2CCCNCCO)OCO3
active: SK-MEL-2 melanoma -46.1% | EKVX NSCLC -14% | SN12C renal -60.4% | UO-31 renal -72.2% | TK-10 renal -18.9% | ACHN renal -52.7% | CAKI-1 renal -7.53% | A498 renal -95.9% | CCRF-CEM leukemia 0.848% | MOLT-4 leukemia -25%

COc1ccc2c(c1)c(-c1nonc1-c1cn(C)c3ccccc13)cn2C
inactive: SK-MEL-2 melanoma 41.4% | EKVX NSCLC 51.7% | SN12C renal 47.8% | UO-31 renal 35.1% | TK-10 renal 59.2% | ACHN renal 48.6% | CAKI-1 renal 30.1% | CCRF-CEM leukemia 25.7% | MOLT-4 leukemia 30.2%
active: A498 renal 3.63%

COc1ccc(S(=O)(=O)N2CC3(COC3)C2)cc1NC(=O)c1[nH]c(C)c2c1CCCCC2=O
inactive: SK-MEL-2 melanoma 62.7% | EKVX NSCLC 58.2% | SN12C renal 54.9% | UO-31 renal 40.4% | TK-10 renal 17.5% | ACHN renal 60.4% | CAKI-1 renal 20% | A498 renal 69.8% | CCRF-CEM leukemia 72.5% | MOLT-4 leukemia 76.4%

Cn1cc(-c2nonc2-c2cn(C)c3ccc(F)cc23)c2cc(F)ccc21
inactive: SK-MEL-2 melanoma 30.5% | EKVX NSCLC 67.9% | SN12C renal 61.6% | UO-31 renal 68.6% | TK-10 renal 85.9% | ACHN renal 70.3% | CAKI-1 renal 42% | A498 renal 54.2% | CCRF-CEM leukemia 33.6% | MOLT-4 leukemia 29.1%

COc1ccc(C2Nc3c(c(C(C)(C)C)nn3-c3ccccc3)C(=O)CS2)cc1 (stereo not given)
inactive: SK-MEL-2 melanoma 98.8% | EKVX NSCLC 93.9% | SN12C renal 99.8% | UO-31 renal 72% | TK-10 renal 100% | ACHN renal 99.9% | CAKI-1 renal 81.9% | A498 renal 113% | CCRF-CEM leukemia 83.9% | MOLT-4 leukemia 75.7%

Cn1cc(C(=O)c2nc(-c3c[nH]c4ccc(Br)cc34)no2)c2cc(F)ccc21
inactive: SK-MEL-2 melanoma 97.5% | EKVX NSCLC 73.2% | SN12C renal 92.8% | UO-31 renal 68.8% | TK-10 renal 115% | ACHN renal 89.6% | CAKI-1 renal 80.1% | A498 renal 107% | CCRF-CEM leukemia 100% | MOLT-4 leukemia 94.8%

COc1ccc(-c2cc(=O)c3c(OC)c4ccoc4cc3o2)cc1
inactive: SK-MEL-2 melanoma 131% | EKVX NSCLC 86.3% | SN12C renal 93.8% | UO-31 renal 90.7% | TK-10 renal 108% | ACHN renal 102% | CAKI-1 renal 103% | A498 renal 121% | CCRF-CEM leukemia 109% | MOLT-4 leukemia 84.7%

CCOC(=O)c1sc2nc(-c3cccc(O)c3)nc(N3CCOCC3)c2c1C
inactive: SK-MEL-2 melanoma 78.9% | EKVX NSCLC 36.1% | SN12C renal 50.7% | UO-31 renal 25.4% | TK-10 renal 79.1% | ACHN renal 58.3% | CAKI-1 renal 72.3% | A498 renal 97.8% | CCRF-CEM leukemia 42.2% | MOLT-4 leukemia 29.1%

COC(=O)[C@]12CCC(C)(C)C[C@H]1[C@H]1C(=O)C[C@@H]3[C@@]4(C)c5c([nH]c6ccccc6c5=O)C(C)(C)[C@@H]4CC[C@@]3(C)[C@]1(C)CC2
inactive: SK-MEL-2 melanoma 75.5% | EKVX NSCLC 52.4% | SN12C renal 70% | UO-31 renal 67.2% | TK-10 renal 84.7% | ACHN renal 53% | CAKI-1 renal 50.7% | A498 renal 69% | CCRF-CEM leukemia 59.5% | MOLT-4 leukemia 43.5%

COc1cc2c(cc1-c1c(C)noc1C)ncc1nc(C3CCOCC3)n([C@@H](C)COC(F)F)c12
inactive: SK-MEL-2 melanoma 76.4% | EKVX NSCLC 55.8% | SN12C renal 66.5% | TK-10 renal 26.6% | ACHN renal 36.9% | CCRF-CEM leukemia 55.6% | MOLT-4 leukemia 48%
active: UO-31 renal -38.3% | CAKI-1 renal -11.1% | A498 renal -6.79%

c1ccc(CCNc2ncnc3[nH]ncc23)cc1
inactive: SK-MEL-2 melanoma 127% | EKVX NSCLC 58.3% | SN12C renal 92.7% | UO-31 renal 62.1% | TK-10 renal 110% | ACHN renal 89.2% | CAKI-1 renal 90.4% | A498 renal 104% | CCRF-CEM leukemia 95.1% | MOLT-4 leukemia 124%

O=C(/C=C/c1cccc(Cl)c1)c1ccc(O)c(CN2CCN(c3cc4c(cc3F)c(=O)c(C(=O)O)cn4C3CC3)CC2)c1
inactive: SK-MEL-2 melanoma 53.7% | EKVX NSCLC 55.7% | SN12C renal 18.9% | UO-31 renal 21.5% | TK-10 renal 48.1% | ACHN renal 27.7% | CAKI-1 renal 44.6% | A498 renal 25.9% | CCRF-CEM leukemia 25.1% | MOLT-4 leukemia 59.9%

COc1ccc(-n2nc(C)c3c(Nc4ccc(NC(=O)Nc5c(Cl)cccc5Cl)cc4)ncnc32)cc1
active: UO-31 renal 8.74%
inactive: SK-MEL-2 melanoma 79.1% | EKVX NSCLC 67% | SN12C renal 77% | TK-10 renal 59.8% | ACHN renal 43.3% | CAKI-1 renal 57.9% | A498 renal 63.4% | CCRF-CEM leukemia 84.5% | MOLT-4 leukemia 81.7%

NS(=O)(=O)c1ccc(CN=C2NC(=O)S/C2=C\c2ccc(Br)cc2)cc1
inactive: SK-MEL-2 melanoma 102% | EKVX NSCLC 103% | SN12C renal 97.1% | UO-31 renal 88.8% | TK-10 renal 108% | ACHN renal 102% | CAKI-1 renal 100% | A498 renal 102% | CCRF-CEM leukemia 95% | MOLT-4 leukemia 99.3%

Cc1ccc2c(C(C[N+](=O)[O-])c3ccco3)c(-c3ccccc3)[nH]c2c1 (stereo not given)
inactive: EKVX NSCLC 39.8% | SN12C renal 39.1% | UO-31 renal 38.9% | TK-10 renal 64.2% | ACHN renal 30.6% | CAKI-1 renal 23.8% | A498 renal 12.3% | CCRF-CEM leukemia 14.4% | MOLT-4 leukemia 21%
active: SK-MEL-2 melanoma 9.58%

O=C(COc1cccc(/C=C2\COc3ccc(Cl)cc3C2=O)c1)c1ccc(Cl)cc1
inactive: SK-MEL-2 melanoma 54.2% | EKVX NSCLC 101% | SN12C renal 97.3% | UO-31 renal 69.3% | TK-10 renal 98.4% | ACHN renal 91% | CAKI-1 renal 84.2% | A498 renal 111% | MOLT-4 leukemia 41.2%
active: CCRF-CEM leukemia 2.99%

CC1=C/C(=C(\c2ccc(N(C)C)cc2)c2ccc([N+](C)(C)C)cc2)C=CC1=[N+](C)C
inactive: SK-MEL-2 melanoma 110% | EKVX NSCLC 54.8% | SN12C renal 50.9% | UO-31 renal 96.1% | TK-10 renal 90% | ACHN renal 78.1% | CAKI-1 renal 99.2% | A498 renal 81.9% | CCRF-CEM leukemia 85.8% | MOLT-4 leukemia 106%

O=C(COc1ccc(/C=C2\CSc3ccccc3C2=O)cc1)Nc1nccs1
inactive: SK-MEL-2 melanoma 83.5% | EKVX NSCLC 129% | SN12C renal 95.2% | UO-31 renal 75.7% | TK-10 renal 85.5% | ACHN renal 104% | CAKI-1 renal 87.5% | A498 renal 159%
active: CCRF-CEM leukemia -66.1% | MOLT-4 leukemia -30%

C(=N/Nc1ncc(-c2cc3cc(-c4ccccc4)ccc3o2)s1)/c1cccs1
inactive: SK-MEL-2 melanoma 99.7% | EKVX NSCLC 94.9% | SN12C renal 87.6% | UO-31 renal 84.8% | TK-10 renal 97.5% | ACHN renal 97.9% | CAKI-1 renal 103% | A498 renal 32.5% | CCRF-CEM leukemia 97.5% | MOLT-4 leukemia 96.5%

O=[N+]([O-])c1cnc(N2CCN(CC3CC3)CC2)nc1N1CCN(CC2CC2)CC1
inactive: SK-MEL-2 melanoma 98.5% | EKVX NSCLC 86.5% | SN12C renal 98.2% | UO-31 renal 80.2% | TK-10 renal 102% | ACHN renal 104% | CAKI-1 renal 92.5% | A498 renal 86.6% | CCRF-CEM leukemia 106% | MOLT-4 leukemia 103%

Cc1ccc(C2=NN3C(C2)c2cc(Br)ccc2OC32CCN(Cc3ccccc3)CC2)o1 (stereo not given)
inactive: SK-MEL-2 melanoma 100% | EKVX NSCLC 86.3% | SN12C renal 91.5% | UO-31 renal 58.6% | TK-10 renal 116% | ACHN renal 98.7% | CAKI-1 renal 71.6% | A498 renal 105% | CCRF-CEM leukemia 80.3% | MOLT-4 leukemia 79.6%

NC(=O)c1cc(I)ccc1NC(=O)/C=C/c1ccccc1Cl
active: CCRF-CEM leukemia -19.6%
inactive: SK-MEL-2 melanoma 75.1% | EKVX NSCLC 28% | SN12C renal 40.7% | UO-31 renal 30.6% | TK-10 renal 62.3% | ACHN renal 56.2% | CAKI-1 renal 13% | A498 renal 62.4% | MOLT-4 leukemia 10.4%
